Source: PubChem (Paczesny and Yang Labs, IUPUI and University of Michigan)
The sample as a whole holds a higher share of hits than the screen did.
ST2 inh – IL1RL1 inhibition | Q01638 | AlphaLISA ST2-Fc/biotin-IL-33 interaction, 1 h | 78,000 compounds, 2.3% hits | inhibition, % for hits at 17 µM; in the data active means inhibition above about 30%
Target sequence (Q01638 whole entry, looked up): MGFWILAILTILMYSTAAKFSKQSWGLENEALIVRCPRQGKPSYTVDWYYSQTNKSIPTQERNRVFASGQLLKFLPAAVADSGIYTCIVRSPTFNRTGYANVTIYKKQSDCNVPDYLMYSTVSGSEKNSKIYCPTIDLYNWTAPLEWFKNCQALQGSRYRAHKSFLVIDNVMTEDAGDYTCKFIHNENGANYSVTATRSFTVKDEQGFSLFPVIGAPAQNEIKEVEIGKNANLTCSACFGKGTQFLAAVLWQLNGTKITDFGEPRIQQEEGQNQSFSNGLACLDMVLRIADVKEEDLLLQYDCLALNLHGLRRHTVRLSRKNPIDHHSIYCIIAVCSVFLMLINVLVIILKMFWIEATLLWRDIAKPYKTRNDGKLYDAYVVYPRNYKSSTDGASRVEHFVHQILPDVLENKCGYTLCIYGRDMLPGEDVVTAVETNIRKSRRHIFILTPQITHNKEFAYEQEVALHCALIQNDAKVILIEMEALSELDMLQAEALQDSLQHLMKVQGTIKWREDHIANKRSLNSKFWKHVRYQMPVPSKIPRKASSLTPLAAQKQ
Active calls of the source: *; i = inactive; ! = not active in a repeat.

SMILES | ST2 inh
COc1ccccc1CNC(=O)C[C@@H]1CCNC[C@@H]1Cc1cc(-c2ccccc2)on1 | i
CCc1ccc(CN(C)Cc2cnc3c(-c4ccccc4)cnn3c2)nc1 | i
CCOc1cc(C2C(C#N)=C(N)OC3=C2C(=O)CC(C)(C)C3)ccc1O (stereo unspecified) | i
O=C1CC(c2cccc(Cn3cccn3)c2)c2cc3cn[nH]c3cc2N1 (stereo unspecified) | i
COc1ccc(-n2c(=O)[nH]cc(C(=O)Nc3ccc(F)cc3F)c2=O)cc1 | i
O=C(/C=C(/c1ccccc1)N1CCCCC1)c1ccc([N+](=O)[O-])cc1 | 38%*
COC(=O)c1cc(C[C@H]2CNCC[C@H]2CC(=O)O)no1 | 77%*
COc1cc([N+](=O)[O-])cc(C=Nc2cccc(-c3nc4c(C)cccc4o3)c2)c1O | i
COc1ccccc1N1CCN([C@H]2[C@@H]3OC[C@@H](O3)[C@@H](NCc3ccc(OC(F)(F)F)cc3)[C@@H]2O)CC1 | i
CN(C)c1cc(NCCN2CCCC(C(N)=O)C2)ncn1 (stereo unspecified) | i
CN1CCN(S(=O)(=O)c2cc([N+](=O)[O-])ccc2N2CCN(Cc3ccccc3)CC2)CC1 | i
CCOc1ccc(C2CC(=O)NC(SCC(=O)OCc3ccccc3)=C2C#N)cc1 (stereo unspecified) | i
CC1CCc2cc(F)ccc2N1C(=O)c1ccc([N+](=O)[O-])cc1 (stereo unspecified) | i
CN1CCN(S(=O)(=O)c2ccc([N+](=O)[O-])cc2)CC1 | i
Cc1ccc(F)cc1-c1ccccc1C(N)=O | i
CCC(=O)Nc1cc(Cl)ccc1OCc1cc(=O)n2oc(C)cc2n1 | i
CCCCNC(=O)C1(O)c2cc(Br)ccc2NC(=O)N1c1cccc(OC)c1 (stereo unspecified) | i
CCOC(=O)C(C)(C)Sc1nc2c(c(=O)n1-c1ccc(Cl)cc1)SCC2 | i
CCOc1ccc(N=C2C(=O)N(CN3CCN(c4ccccc4)CC3)c3ccccc32)cc1 | i
O=[N+]([O-])c1cccc(-c2ncnn2-c2ccc(Br)cc2F)c1 | i
CCCN1CC=C2C(C#N)=C(N)C(C#N)(C#N)C(c3ccsc3)C2C1 (stereo unspecified) | i
CC1CCCCN1c1ncnc(N)c1[N+](=O)[O-] (stereo unspecified) | i
CC(=O)Nc1nnc(SCC(=O)Nc2ccc([N+](=O)[O-])cc2)s1 | i
O=C(Cc1ccc(F)cc1)Nc1c(C(=O)Nc2cccc(F)c2)oc2ccccc12 | 93%*
COC(=O)c1c[nH]n2c(=O)c(Cc3ccccc3F)c(C)nc12 | i
SMILES | ST2 inh
CC1=CC(C)(C)N(C(=O)CSc2ncn[nH]2)c2cc(C)ccc21 | i
N#C/C(=C\c1ccc(N2CCOCC2)cc1)c1nc2ccccc2[nH]1 | i
O=C1NN(c2ccc(F)cc2)C(=O)/C1=C\c1cccn1-c1ccc([N+](=O)[O-])cc1 | 31%*
Cc1cc(Br)c2c(c1)=C(c1sc(Nc3ccccc3Cl)nc1O)C(=O)N=2 | i
CC(C)C(=O)N1c2ccccc2NC2=C(C(=O)CCC2)C1c1ccco1 (stereo unspecified) | 30%*
COc1ccc(CNc2oc(COc3ccc(Cl)cc3)nc2C#N)cc1 | i
O=C(Nc1nc(-c2ccccn2)cs1)c1ccc(C(=O)c2ccccc2)cc1 | i
Cc1c(NC(=O)c2ccc(Cl)cc2[N+](=O)[O-])c(=O)n(-c2ccccc2)n1C | i
COc1cc(-c2nc3cnccn3c2Nc2ccc3c(c2)OCCO3)ccc1O | i
CCOc1ccccc1Nc1cc(C)nc2ccc(OC)cc12 | i
COc1ccccc1C1CN(CCNC(=O)c2ccc3c(c2)OCCO3)Cc2ccccc2O1 (stereo unspecified) | i
O=C(Nc1c(F)cc(F)cc1Br)c1cc(-c2ccccc2O)on1 | i
O=C1CC(NCc2ccc3c(c2)OCO3)C(=O)N1c1ccccc1 (stereo unspecified) | i
COc1ccccc1N/C(C)=C1\C(=O)C[C@@H]2[C@H]1C2(C)C | i
Cc1cc(C(F)(F)F)c(C#N)c(SCC(=O)c2ccc([N+](=O)[O-])cc2)n1 | 60%*
COc1ccccc1-c1ncnn1-c1sc2c(c1C#N)CCCCC2 | 48%*
Cc1nn(C)cc1CN1CCC(c2cccc(F)c2)Sc2ccccc21 (stereo unspecified) | i
COc1ccccc1NC(=O)N1C[C@@H]2C[C@H](C1)c1ccc(-c3ccc(NC(C)=O)cc3)c(=O)n1C2 | i
O=C1OC(c2cccc([N+](=O)[O-])c2)=N/C1=C\c1ccc(Cl)cc1Cl | i
O=C(NC(Nc1ccc(I)cc1)C(Cl)(Cl)Cl)c1cccs1 (stereo unspecified) | i
CCS(=O)(=O)N1CCOC(CCCc2ccccc2)C1 (stereo unspecified) | i
CC(=O)N1N=C(c2ccc(Cl)cc2)OC12CCCCC2 | i
Cc1ccc(CN2CCCN(S(=O)(=O)c3ccc(Br)s3)CC2)cc1 | 35%*
CCc1ccc(NC(=O)c2ccc(N(Cc3ccccc3)S(C)(=O)=O)cc2)cc1 | i
COC(=O)[C@@H]1Cc2ncn(Cc3ccc(Cl)cc3)c2CN1Cc1ccc(CO)o1 | i
SMILES | ST2 inh
CCN1C(=O)c2ccc(Br)cc2C1=O | i
CCCS(=O)(=O)N1CCC(C(=O)NCCCN2CCOCC2)CC1 | i
Cc1ccc(-c2noc(CCC(=O)N3CCCc4ccccc43)n2)cc1 | i
COc1ccc(Nc2nnc(-c3ccc(C)c(S(=O)(=O)N(C)C)c3)c3ccccc23)cc1 | i
O=[N+]([O-])c1cccc(C=Nc2ccc(F)cc2)c1O | i
Nc1ccc(C(=O)Nc2ccc(-c3nc4ccc(NC(=O)c5ccc(N)cc5)cc4[nH]3)cc2)cc1 | 30%*
COCC1(C(=O)N(C)Cc2cn[nH]c2-c2ccc(F)cc2)CCC1 | i
CCOC=NC1=C(C#N)C(c2ccccc2)C2=C(CC(C)(C)CC2=O)O1 (stereo unspecified) | 59%*
COc1ccc(-c2cc(C[C@H]3CNCC[C@H]3CC(=O)N3CCN(C(C)=O)CC3)no2)cc1 | i
CC1CCN(C2CC(=O)N(c3ccc(N4C(=O)CC(N5CCC(C)CC5)C4=O)cc3)C2=O)CC1 (stereo unspecified) | i
COc1ccc(Cc2n[nH]c(=O)c3ccccc23)cc1OC | i
OC1C=CC(O)C23OC12C(O)C=CC31Oc2cccc3cccc(c23)O1 (stereo unspecified) | i
COc1cccc(NC(=O)/C(C#N)=C\c2cn(Cc3cccc(C)c3)c3ccccc23)c1 | 33%*
O=C(CN1C(=O)/C(=C/c2ccccc2F)Sc2ccccc21)N1CCCCC1 | 39%*
Cc1ccc(-c2csc(/C(C#N)=C/c3ccc(Br)o3)n2)c(C)c1 | 60%*
O=C1NN(c2ccccc2)C(=O)/C1=C/c1ccc(OCCOCCOc2ccccc2)cc1 | i
O=C(Nc1sc2c(c1C(=O)NCc1ccco1)CCCC2)c1ccccc1[N+](=O)[O-] | 30%*
Cc1cc(C)n(-c2cccc3cccnc23)n1 | i
COc1ccc(N2CCN(S(=O)(=O)c3ccc(OC)cc3)CC2)cc1 | i
CC(C)(C)c1ccc(S(=O)(=O)NCc2nc3cccnc3n2Cc2ccc(F)cc2)cc1 | i
Oc1ccccc1/C=C/c1nc(-c2ccccc2O)n(-c2ccccc2)n1 | 36%*
Cc1cc2ccccc2n1CCNC(=O)c1cc(Br)ccc1Cl | i
Cc1ccc(NC(=O)COc2ccc(C)cc2)cc1 | i
O=C(CCC(=O)N1CCCN(c2ncccn2)CC1)NC1CCCC1 | i
